Data reported in PubChem BioAssay (NCI).
The panel holds about 79,000 compounds, 15% with a hit somewhere; the sample as a whole holds those more often. Unmarked numbers belong to inactive results. Activity calls are given as the source filed them. No stated cut-off is given here; in the data, active means growth inhibition above about 70%; inactive means the rest.

What was measured:
[1] = NCI Yeast Anticancer Drug Screen. Data for the rad50 strain (AID 155);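 further: 0% = growth of vehicle-only cultures of the same strain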; conditions: S. cerevisiae rad50 strain growth inhibition; at 50.0 µM; stronger effect = higher value
Summary of the method: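 Compounds were tested on a yeast strain with an engineered DNA damage repair alteration; the reported value is growth inhibition normalised to vehicle treatment.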

[2] = NCI Yeast Anticancer Drug Screen. Data for the mec2-1 strain (AID 157); conditions: S. cerevisiae mec2-1 strain, at 50.0 µM, stronger effect = higher value
Summary of the method: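 Cells of the genetically defined mec2-1 yeast strain are incubated with test compound. Inhibition of growth is calculated against vehicle-treated controls.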

[3] = NCI Yeast Anticancer Drug Screen. Data for the sgs1 mgt1 strain (AID 161);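 further: 0% = growth of cultures given vehicle only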; conditions: S. cerevisiae sgs1 mgt1 strain, at 50.0 µM, stronger effect = higher value
Summary of the method: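 Read-out: growth inhibition vs vehicle controls. Cells: mutant yeast strain deficient in DNA damage repair.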

[4] = NCI Yeast Anticancer Drug Screen. Data for the cln2 rad14 strain (AID 165);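 further: 0% = growth equal to vehicle treated cultures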; conditions: S. cerevisiae cln2 rad14 strain, at 50.0 µM, stronger effect = higher value
Summary of the method: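 The screen exposed genetically defined yeast (cln2 rad14) to test compounds and scored growth inhibition relative to vehicle-treated controls.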

[5] = NCI Yeast Anticancer Drug Screen. Data for the bub3 strain (AID 167); conditions: S. cerevisiae bub3 mutant strain, at 50.0 µM, stronger effect = higher value
Summary of the method: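 Growth of a checkpoint-deficient yeast mutant is measured after compound exposure. Values represent inhibition relative to vehicle.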

[6] = NCI Yeast Anticancer Drug Screen. Data for the mlh1 rad18 strain (AID 175); conditions: S. cerevisiae mlh1 rad18 strain growth inhibition; at 50.0 µM; stronger effect = higher value
Summary of the method: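 Compound-treated yeast growth, normalised to vehicle controls. Strain bears defined DNA repair mutations.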

SMILES	growth inhibition [1]	growth inhibition [2]	growth inhibition [3]	growth inhibition [4]	growth inhibition [5]	growth inhibition [6]
C=[N+](CNC(=O)CNC(=O)C(Cc1ccc([N+](=O)[O-])cc1)NC(=O)OC(C)(C)C)C(=O)CNC(=O)C(Cc1ccc([N+](=O)[O-])cc1)NC(=O)OC(C)(C)C (stereo unspecified)	-23.1%	-28%	-29.4%	3.3%	-12.2%	-18.8%
O=C1N=NC(=O)N1c1ccccc1	-6.75%	4.3%	1%	-22.2%	-0.05%	2.35%
O=C(NCCCNCCCCNCCCNC(=O)C(F)(F)F)C(F)(F)F	5.05%	-0.9%	6.6%	-8.45%	4.25%	3.3%
Cc1ccc(N=C(N)N)cc1	-1.25%	0.3%	1.05%	12.3%	0.7%	-1.8%
NC(=O)C(C1=CCCCC1)c1ccccc1 (stereo unspecified)	3.25%	-1.3%	2.1%	3.15%	1.95%	0.9%
COc1ccc(C2CC(=O)N(c3ncccc3C)C(=O)C2)cc1	-1%	6.9%	-1.05%	-21.1%	-18.8%	3.65%
O=C1C(Cl)C(c2ccccc2O)N1n1cnc2ccccc2c1=O (stereo unspecified)	-29.4%	8.9%	-12.5%	-9.5%	-7.8%	-16.2%
CN(C)c1ccc(/C=N/NC(=O)c2ccccc2NC(=O)c2ccc(Cl)cc2)c(Cl)c1	1.4%	0.45%	19.9%	-6.3%	-6.1%	0.5%
NC[C@H]1Nc2ccccc2[C@@H](O)C1O (stereo partly specified)	14.6%	6.95%	0.4%	8.9%	12.6%	-12.1%
Cc1nc(CO)cc(=O)[nH]1	19.6%	-5.5%	12.2%	9.85%	-25.4%	14.1%
c1ccc(C2=Nc3ccccc3N=C3CCCC32)cc1 (stereo unspecified)	45.2%	22.6%	3.3%	10.6%	21.4%	58.7%
COc1ccc(Nc2nc3c([nH]2)c(=O)n(C)c(=O)n3C)cc1	-15.6%	5.1%	-11.3%	6.9%	-1.3%	13.3%
C=CCNC(=O)C1C2C=CC(C2)C1C(=O)NCC=C (stereo unspecified)	4.95%	-4.8%	-21.9%	-4.85%	-7.95%	24.8%
OCCN(CCO)c1cc(/C=C/c2c3ccccc3cc3ccccc23)nc2ccccc12	94.2% (active)	95.9% (active)	96.1% (active)	94.8% (active)	96.5% (active)	95.7% (active)
O=S(=O)(O)CC(NCc1ccccc1)c1ccccc1 (stereo unspecified)	-28.9%	-0.45%	-19.6%	-36.9%	13.8%	-5%
CCN(CC)CCOB(c1cccc2ccccc12)c1cccc2ccccc12	39.6%	24.4%	17.1%	26.8%	-3.4%	43.8%
CCCC1OCC(CC)C(CCC)O1 (stereo unspecified)	25.5%	4.95%	6.25%	-37%	7.4%	2.7%
O=C(C[n+]1ccccc1)c1cc2c(c3ccccc13)CCCC2	3.3%	-3.2%	36.3%	20.8%	-4.6%	19.5%
CCCC(NC(C)=O)C(=O)O (stereo unspecified)	8.6%	2.75%	2.8%	-21.1%	1.15%	8%
O=C(Nc1cccc(C(=O)Nc2ccc3cc(S(=O)(=O)O)cc(S(=O)(=O)O)c3c2)c1)Nc1cccc(C(=O)Nc2ccc3cc(S(=O)(=O)O)cc(S(=O)(=O)O)c3c2)c1	6.8%	34.1%	9.25%	-3%	3.65%	33%
NC(=S)N/N=C1/CCCC/C1=N/O	46.1%	33.1%	36.2%	-0.15%	25.2%	-6.35%

SMILES	growth inhibition [1]	growth inhibition [2]	growth inhibition [3]	growth inhibition [4]	growth inhibition [5]	growth inhibition [6]
CCCCCCCCCCCCCCCC/C(C)=C\C(=O)OC	3.8%	20.3%	22.9%	-0.9%	28.9%	16.1%
COc1ccc(CCC2(C)OCCCO2)cc1	9.75%	-0.65%	-0.85%	-6.75%	-5.8%	17.4%
c1ccc(C2SCSCS2)cc1	12.1%	-5.45%	-15.8%	-8.4%	1.1%	6.95%
CC(C)N1CCC(OC(=O)Nc2ccccc2)C1 (stereo unspecified)	3.85%	5.6%	-7.75%	-27.1%	-14.5%	8.35%
C=CC1(C(=O)O)CCC(C(C)(C)C)CC1 (stereo unspecified)	42.9%	42%	31.6%	36.1%	21.6%	13.3%
C/C=C(/C)C(=O)OC1CC(C)=CC(OC(=O)/C(C)=C\C)[C@]2(C)C1[C@](O)(C(C)C)C[C@H]2OC(C)=O (stereo partly specified)	41%	20.6%	28.2%	30.2%	24.9%	49.4%
Clc1ccccc1CSc1cc(SCc2ccccc2Cl)nc(SCc2ccccc2Cl)n1	-8%	-2.75%	-2.25%	23.3%	-7.3%	22%
CCCN1CN(C(C(=O)N[C@@H]2C(=O)N3C(C(=O)O)=C(C)CSC23)c2ccc(O)cc2)CSC1=S (stereo partly specified)	11.8%	7.15%	10.2%	-25.8%	-23.6%	34.4%
CCCCCCCCCCCC(=O)OCCS(=O)(=O)CCOC(=O)CCCCCCCCCCC	30%	4.35%	-1.2%	-23.9%	15.4%	22.2%
O=c1[nH]c(C(F)(F)F)c(CCc2ccccc2)c(=O)[nH]1	3.5%	20.1%	36.9%	-3.8%	36.3%	29.8%
N#CC(C#N)=Cc1cccc(Oc2ccccc2)c1	57.1%	-2.8%	9.6%	8.65%	-8.65%	-15.7%
Cc1cc(N(CCC#N)CCC#N)ccc1/C(N=Nc1ccc(Cl)cc1)=N\NC(=O)c1cc(Cl)ccc1O	-16.6%	-16.1%	-31.1%	-20.2%	-29.6%	-59.5%
CC(=O)N1CCCCCC1=O	-30.3%	-16.9%	25.4%	-7.55%	1.95%	-26.8%
COc1cccc(/C=N/O)c1OC	6.75%	4.25%	2.6%	8.55%	-1.85%	2%
Cc1ccc(NC(=O)CCSC(=O)Nc2ccc(C)cc2)cc1	-1.2%	-2.65%	-7.05%	21.2%	8.1%	7.9%
O=C(O)CC(=O)C(C(=O)O)C(CCc1ccccc1)C(C(=O)O)C(=O)CC(=O)O (stereo unspecified)	-21.2%	-13.6%	-19.7%	10.2%	-2.75%	-11.4%
Cc1c(C)c2ccc(OC(C)C(=O)O)cc2oc1=O (stereo unspecified)	-10.9%	0.8%	22.2%	31.5%	10.1%	36%
COC(=O)c1nc(=S)[nH]c(C(=O)OC)c1C(=O)c1ccc(C)cc1	-3.7%	-7.15%	5.75%	-14%	10.6%	21.4%
COC(=O)Cc1c(-c2[nH]c3ccccc3c2CC(=O)OC)[nH]c2ccccc12	13.9%	7.45%	6%	-17.4%	3.85%	-20.8%
CCCOc1ccc(C(=O)O)cc1	10.8%	7.85%	6.3%	-2%	-14.8%	4.15%
